Assay results reported in ChEMBL document CHEMBL1961873, “Compounds: GSK PKIS; Assays: Nanosyn kinase panel” (2012).

Key:
[1] = biological target: Calcium/calmodulin-dependent protein kinase type II subunit alpha (Homo sapiens) (UniProt Q9UQM7); conditions: at 1 µM;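 further: reported value is a mean percent inhibition of CAMK2A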
[2] = biological target: Calcium/calmodulin-dependent protein kinase type II subunit delta (Homo sapiens) (UniProt Q13557); conditions: at 0.1 µM
[3] = biological target: Calcium/calmodulin-dependent protein kinase type II subunit delta (Homo sapiens) (UniProt Q13557); conditions: at 1 µM
[4] = biological target: T1, Calcium/calmodulin-dependent protein kinase type IV (Homo sapiens) (UniProt Q16566); conditions: at 0.1 µM
T1 sequence (whole entry): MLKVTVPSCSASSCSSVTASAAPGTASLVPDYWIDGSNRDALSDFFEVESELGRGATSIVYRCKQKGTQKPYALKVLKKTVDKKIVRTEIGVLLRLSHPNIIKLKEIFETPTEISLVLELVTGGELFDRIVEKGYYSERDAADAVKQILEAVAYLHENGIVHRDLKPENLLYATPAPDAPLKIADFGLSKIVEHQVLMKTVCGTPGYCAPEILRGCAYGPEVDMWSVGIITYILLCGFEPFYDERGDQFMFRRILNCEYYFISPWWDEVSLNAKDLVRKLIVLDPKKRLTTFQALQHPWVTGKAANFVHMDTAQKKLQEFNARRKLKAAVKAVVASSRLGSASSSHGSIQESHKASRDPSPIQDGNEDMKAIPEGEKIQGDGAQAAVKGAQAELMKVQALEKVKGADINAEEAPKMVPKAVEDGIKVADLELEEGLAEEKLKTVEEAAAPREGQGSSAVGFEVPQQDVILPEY

[5] = biological target: T1, Calcium/calmodulin-dependent protein kinase type IV (Homo sapiens); conditions: at 1 µM
[6] = biological target: T2, Serine/threonine-protein kinase Chk1 (Homo sapiens) (UniProt O14757); conditions: at 0.1 µM
T2 sequence (whole entry): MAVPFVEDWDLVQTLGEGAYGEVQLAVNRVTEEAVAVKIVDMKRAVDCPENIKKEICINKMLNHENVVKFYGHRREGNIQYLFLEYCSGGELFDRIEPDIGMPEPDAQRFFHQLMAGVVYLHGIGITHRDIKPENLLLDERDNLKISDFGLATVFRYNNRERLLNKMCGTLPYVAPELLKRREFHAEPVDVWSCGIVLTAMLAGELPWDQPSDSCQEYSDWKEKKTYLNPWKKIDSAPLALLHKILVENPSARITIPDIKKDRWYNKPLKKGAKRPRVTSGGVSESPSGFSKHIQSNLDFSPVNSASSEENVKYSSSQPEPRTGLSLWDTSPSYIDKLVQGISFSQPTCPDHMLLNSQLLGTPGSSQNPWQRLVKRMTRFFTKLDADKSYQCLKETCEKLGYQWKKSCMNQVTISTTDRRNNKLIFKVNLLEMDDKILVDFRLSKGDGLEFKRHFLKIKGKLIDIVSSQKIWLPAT

[7] = biological target: T2, Serine/threonine-protein kinase Chk1 (Homo sapiens); conditions: at 1 µM
[8] = biological target: Serine/threonine-protein kinase Chk2 (Homo sapiens) (UniProt O96017); conditions: at 0.1 µM
[9] = biological target: Serine/threonine-protein kinase Chk2 (Homo sapiens) (UniProt O96017); conditions: at 1 µM
[10] = biological target: Death-associated protein kinase 1 (Homo sapiens) (UniProt P53355); conditions: at 0.1 µM
Sequence of Death-associated protein kinase 1 (Homo sapiens) (P53355 whole entry, looked up): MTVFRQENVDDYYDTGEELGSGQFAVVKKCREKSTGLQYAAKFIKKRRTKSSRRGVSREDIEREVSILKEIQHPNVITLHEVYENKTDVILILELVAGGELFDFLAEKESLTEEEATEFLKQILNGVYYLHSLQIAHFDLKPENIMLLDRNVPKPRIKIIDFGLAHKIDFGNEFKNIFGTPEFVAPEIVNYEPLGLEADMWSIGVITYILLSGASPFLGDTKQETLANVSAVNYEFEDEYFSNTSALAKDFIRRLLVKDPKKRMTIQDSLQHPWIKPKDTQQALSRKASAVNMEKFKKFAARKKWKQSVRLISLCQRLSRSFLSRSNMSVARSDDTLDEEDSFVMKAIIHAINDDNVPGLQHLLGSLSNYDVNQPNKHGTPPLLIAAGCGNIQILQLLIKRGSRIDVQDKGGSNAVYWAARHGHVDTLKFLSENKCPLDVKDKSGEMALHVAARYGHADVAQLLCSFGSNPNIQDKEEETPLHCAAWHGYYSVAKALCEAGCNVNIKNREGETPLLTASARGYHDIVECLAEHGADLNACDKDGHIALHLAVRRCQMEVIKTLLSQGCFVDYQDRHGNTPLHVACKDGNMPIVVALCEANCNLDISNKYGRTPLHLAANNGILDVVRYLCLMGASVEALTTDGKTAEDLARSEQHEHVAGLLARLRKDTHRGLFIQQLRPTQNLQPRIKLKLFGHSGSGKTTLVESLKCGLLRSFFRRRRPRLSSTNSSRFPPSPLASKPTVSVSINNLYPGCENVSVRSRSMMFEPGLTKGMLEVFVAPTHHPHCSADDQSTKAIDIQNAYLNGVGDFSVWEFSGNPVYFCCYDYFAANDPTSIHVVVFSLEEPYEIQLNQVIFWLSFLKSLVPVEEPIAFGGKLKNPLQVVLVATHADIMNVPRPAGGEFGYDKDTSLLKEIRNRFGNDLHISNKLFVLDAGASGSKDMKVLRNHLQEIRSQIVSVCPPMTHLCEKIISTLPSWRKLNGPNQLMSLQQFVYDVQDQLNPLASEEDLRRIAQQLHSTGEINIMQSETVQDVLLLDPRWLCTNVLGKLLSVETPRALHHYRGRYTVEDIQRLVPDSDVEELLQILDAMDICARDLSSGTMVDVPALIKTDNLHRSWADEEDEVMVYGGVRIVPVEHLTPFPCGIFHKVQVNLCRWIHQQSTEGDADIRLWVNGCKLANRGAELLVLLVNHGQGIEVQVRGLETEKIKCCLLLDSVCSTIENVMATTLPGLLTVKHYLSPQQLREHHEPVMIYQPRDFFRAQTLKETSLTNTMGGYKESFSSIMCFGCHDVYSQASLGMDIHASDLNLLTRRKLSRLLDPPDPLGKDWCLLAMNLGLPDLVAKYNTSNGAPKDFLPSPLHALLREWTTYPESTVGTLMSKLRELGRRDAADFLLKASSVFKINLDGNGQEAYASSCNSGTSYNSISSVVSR

[11] = biological target: Death-associated protein kinase 1 (Homo sapiens) (UniProt P53355); conditions: at 1 µM
[12] = biological target: T3, Serine/threonine-protein kinase DCLK2 (Homo sapiens) (UniProt Q8N568); conditions: at 0.1 µM
T3 sequence (whole entry): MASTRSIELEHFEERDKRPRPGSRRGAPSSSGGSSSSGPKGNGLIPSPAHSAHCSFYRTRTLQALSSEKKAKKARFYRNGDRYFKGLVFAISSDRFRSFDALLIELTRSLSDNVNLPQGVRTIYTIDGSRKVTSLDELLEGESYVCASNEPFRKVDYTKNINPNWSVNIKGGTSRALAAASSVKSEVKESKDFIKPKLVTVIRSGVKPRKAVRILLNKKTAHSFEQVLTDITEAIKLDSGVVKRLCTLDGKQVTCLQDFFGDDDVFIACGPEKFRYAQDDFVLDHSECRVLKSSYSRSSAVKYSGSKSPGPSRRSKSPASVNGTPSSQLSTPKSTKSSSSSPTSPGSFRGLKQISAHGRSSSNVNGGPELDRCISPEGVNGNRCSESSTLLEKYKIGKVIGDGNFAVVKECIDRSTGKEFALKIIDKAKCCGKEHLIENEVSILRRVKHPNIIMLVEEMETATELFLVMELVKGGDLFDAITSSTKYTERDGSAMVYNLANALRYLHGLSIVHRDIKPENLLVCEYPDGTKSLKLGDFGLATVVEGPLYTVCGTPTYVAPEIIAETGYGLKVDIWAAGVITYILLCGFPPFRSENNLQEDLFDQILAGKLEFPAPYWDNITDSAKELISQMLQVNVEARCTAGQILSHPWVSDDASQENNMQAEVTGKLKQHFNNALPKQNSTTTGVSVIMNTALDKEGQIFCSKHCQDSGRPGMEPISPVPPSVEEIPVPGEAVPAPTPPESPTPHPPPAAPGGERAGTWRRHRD

[13] = biological target: T3, Serine/threonine-protein kinase DCLK2 (Homo sapiens); conditions: at 1 µM
[14] = biological target: MAP kinase-activated protein kinase 2 (Homo sapiens) (UniProt P49137); conditions: at 0.1 µM
Sequence of MAP kinase-activated protein kinase 2 (Homo sapiens) (P49137 whole entry, looked up): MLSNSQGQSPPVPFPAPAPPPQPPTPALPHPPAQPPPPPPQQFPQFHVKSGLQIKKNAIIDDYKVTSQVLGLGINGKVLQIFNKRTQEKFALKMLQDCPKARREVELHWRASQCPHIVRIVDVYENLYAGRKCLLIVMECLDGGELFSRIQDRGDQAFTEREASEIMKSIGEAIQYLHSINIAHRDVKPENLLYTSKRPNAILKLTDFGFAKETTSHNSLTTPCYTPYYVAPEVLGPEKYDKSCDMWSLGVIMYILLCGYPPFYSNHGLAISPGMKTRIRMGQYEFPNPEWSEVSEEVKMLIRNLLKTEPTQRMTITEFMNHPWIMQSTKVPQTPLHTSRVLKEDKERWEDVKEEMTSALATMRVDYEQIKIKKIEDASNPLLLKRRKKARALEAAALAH

[15] = biological target: MAP kinase-activated protein kinase 2 (Homo sapiens) (UniProt P49137); conditions: at 1 µM
[16] = biological target: MAP kinase-activated protein kinase 3 (Homo sapiens) (UniProt Q16644); conditions: at 0.1 µM
Sequence of MAP kinase-activated protein kinase 3 (Homo sapiens) (Q16644 whole entry, looked up): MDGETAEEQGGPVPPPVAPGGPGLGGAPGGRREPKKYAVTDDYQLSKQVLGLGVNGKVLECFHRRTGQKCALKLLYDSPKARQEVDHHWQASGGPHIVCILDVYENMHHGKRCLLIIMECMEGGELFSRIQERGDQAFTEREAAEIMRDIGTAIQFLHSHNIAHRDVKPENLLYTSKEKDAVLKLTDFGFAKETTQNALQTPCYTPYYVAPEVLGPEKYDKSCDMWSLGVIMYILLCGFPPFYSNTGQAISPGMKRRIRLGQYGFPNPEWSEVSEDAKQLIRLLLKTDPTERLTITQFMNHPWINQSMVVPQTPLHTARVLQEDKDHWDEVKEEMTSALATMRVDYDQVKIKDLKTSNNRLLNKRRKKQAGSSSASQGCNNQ

[17] = biological target: MAP kinase-activated protein kinase 3 (Homo sapiens) (UniProt Q16644); conditions: at 1 µM
[18] = biological target: Serine/threonine-protein kinase MARK1 (Homo sapiens) (UniProt Q9P0L2); conditions: at 0.1 µM
Sequence of Serine/threonine-protein kinase MARK1 (Homo sapiens) (Q9P0L2 whole entry, looked up): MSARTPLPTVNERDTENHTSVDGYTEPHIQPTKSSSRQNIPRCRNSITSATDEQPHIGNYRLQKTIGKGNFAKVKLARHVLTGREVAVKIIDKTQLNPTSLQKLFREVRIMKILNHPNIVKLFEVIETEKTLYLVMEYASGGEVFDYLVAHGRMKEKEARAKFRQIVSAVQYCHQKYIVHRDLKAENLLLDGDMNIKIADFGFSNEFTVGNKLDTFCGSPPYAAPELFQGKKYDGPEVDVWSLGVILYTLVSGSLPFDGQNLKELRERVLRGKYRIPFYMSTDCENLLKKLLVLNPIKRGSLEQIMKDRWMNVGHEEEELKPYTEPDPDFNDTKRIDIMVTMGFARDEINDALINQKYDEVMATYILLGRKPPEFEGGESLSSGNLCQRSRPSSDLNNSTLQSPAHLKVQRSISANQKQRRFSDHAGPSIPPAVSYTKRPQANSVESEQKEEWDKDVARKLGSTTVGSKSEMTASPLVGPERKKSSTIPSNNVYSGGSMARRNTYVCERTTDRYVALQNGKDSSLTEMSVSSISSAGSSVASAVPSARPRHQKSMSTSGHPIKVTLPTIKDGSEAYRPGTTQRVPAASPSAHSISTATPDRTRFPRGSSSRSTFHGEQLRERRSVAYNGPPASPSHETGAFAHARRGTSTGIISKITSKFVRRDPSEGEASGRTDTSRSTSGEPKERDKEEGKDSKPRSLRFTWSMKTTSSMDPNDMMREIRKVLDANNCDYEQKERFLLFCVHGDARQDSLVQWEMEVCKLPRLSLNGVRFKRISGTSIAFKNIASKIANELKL

[19] = biological target: Serine/threonine-protein kinase MARK1 (Homo sapiens) (UniProt Q9P0L2); conditions: at 1 µM
[20] = biological target: MAP/microtubule affinity-regulating kinase 3 (Homo sapiens) (UniProt P27448); conditions: at 0.1 µM;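 further: mean percent inhibition of MARK3 kinase activity, measured within the GSK PKIS screening panel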
Sequence of MAP/microtubule affinity-regulating kinase 3 (Homo sapiens) (P27448 whole entry, looked up): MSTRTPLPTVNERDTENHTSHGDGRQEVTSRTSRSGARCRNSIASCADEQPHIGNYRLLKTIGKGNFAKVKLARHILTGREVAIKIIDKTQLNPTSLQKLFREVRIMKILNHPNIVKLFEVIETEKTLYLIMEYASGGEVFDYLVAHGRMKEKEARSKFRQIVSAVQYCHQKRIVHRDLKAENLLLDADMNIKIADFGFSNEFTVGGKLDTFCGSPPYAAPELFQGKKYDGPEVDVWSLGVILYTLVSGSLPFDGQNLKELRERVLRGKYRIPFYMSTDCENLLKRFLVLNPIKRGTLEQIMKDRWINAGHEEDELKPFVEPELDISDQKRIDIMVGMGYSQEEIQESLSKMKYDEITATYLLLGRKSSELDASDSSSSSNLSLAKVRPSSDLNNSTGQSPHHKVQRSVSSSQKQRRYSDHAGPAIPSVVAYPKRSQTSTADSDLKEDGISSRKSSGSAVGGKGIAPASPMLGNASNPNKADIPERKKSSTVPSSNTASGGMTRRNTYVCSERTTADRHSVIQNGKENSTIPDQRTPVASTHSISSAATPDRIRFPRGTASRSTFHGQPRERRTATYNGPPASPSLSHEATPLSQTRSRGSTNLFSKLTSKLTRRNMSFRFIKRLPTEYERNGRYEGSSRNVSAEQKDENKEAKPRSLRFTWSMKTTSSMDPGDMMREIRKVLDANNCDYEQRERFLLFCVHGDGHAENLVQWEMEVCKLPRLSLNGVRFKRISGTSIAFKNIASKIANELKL

Sequence of Calcium/calmodulin-dependent protein kinase type II subunit alpha (Homo sapiens) (Q9UQM7 whole entry): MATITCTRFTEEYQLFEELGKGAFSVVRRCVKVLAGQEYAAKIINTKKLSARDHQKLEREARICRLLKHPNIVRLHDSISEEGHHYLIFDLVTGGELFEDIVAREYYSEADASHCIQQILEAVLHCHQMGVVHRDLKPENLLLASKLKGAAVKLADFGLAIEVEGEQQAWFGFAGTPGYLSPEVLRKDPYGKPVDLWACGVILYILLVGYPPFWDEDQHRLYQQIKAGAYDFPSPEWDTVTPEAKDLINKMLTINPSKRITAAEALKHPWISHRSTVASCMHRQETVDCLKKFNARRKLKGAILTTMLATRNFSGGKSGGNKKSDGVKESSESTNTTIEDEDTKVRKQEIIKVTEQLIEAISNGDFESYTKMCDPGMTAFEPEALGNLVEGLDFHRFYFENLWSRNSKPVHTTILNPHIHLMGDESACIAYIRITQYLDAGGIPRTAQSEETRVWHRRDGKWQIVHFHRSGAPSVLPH
Sequence of Calcium/calmodulin-dependent protein kinase type II subunit delta (Homo sapiens) (Q13557 whole entry): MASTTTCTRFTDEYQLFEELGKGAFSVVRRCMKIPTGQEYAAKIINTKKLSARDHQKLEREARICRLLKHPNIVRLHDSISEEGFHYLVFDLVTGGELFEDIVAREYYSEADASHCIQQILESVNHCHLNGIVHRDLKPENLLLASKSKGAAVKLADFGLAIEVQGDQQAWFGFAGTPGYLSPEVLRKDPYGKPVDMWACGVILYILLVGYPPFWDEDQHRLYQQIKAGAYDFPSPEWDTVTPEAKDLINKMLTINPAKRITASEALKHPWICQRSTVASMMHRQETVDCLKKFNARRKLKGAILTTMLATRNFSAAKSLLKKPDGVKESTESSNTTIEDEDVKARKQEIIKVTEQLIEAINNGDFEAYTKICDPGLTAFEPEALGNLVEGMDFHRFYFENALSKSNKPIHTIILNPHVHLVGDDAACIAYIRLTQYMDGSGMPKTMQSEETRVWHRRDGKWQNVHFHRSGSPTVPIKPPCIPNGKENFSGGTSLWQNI

SMILES	inhibition [1] [%]	inhibition [2] [%]	inhibition [3] [%]	inhibition [4] [%]	inhibition [5] [%]	inhibition [6] [%]	inhibition [7] [%]	inhibition [8] [%]	inhibition [9] [%]	inhibition [10] [%]	inhibition [11] [%]	inhibition [12] [%]	inhibition [13] [%]	inhibition [14] [%]	inhibition [15] [%]	inhibition [16] [%]	inhibition [17] [%]	inhibition [18] [%]	inhibition [19] [%]	inhibition [20] [%]
COc1ccc2[nH]c3c4[nH]c5ccc(OC)cc5c4c4c(c3c2c1)C(=O)NC4=O	22.9	17.4	57.6	-5.78	-3.69	22.4	65.6	81.2	83.4	2	24.8	1.24	2.81	2.61	5.29	5.01	6.04	7.99	38.8	3.92
CC(C)COC(=O)c1ccc2c(c1)/C(=C/Nc1ccc(S(N)(=O)=O)cc1)C(=O)N2	17.5	4.43	36.7	1.85	3.51	0.91	18.1	-0.46	13.5	-2.01	3.08	-2.21	10.2	-0.97	-1.28	-2.74	-2.61	42.7	87.1	33.3
CNC(=O)c1cccc(C#Cc2cncnc2Nc2ccc(OCc3cccc(F)c3)c(Cl)c2)c1	1.97	0.91	1.19	-0.97	-3.36	-1.85	-0.79	0.62	2.35	-1.4	-1.89	-9.58	-6.14	1.01	0.58	1.88	1.66	-0.72	1.6	1.07
COC(=O)Nc1nc2ccc(S(=O)(=O)c3ccc(NC(=O)Nc4cc(C(F)(F)F)ccc4F)cc3)cc2[nH]1	3.22	3.61	3.6	-0.05	0.07	1.24	3.43	1.62	1.94	3.73	5.43	-0.62	-0.64	0.59	1.63	1.8	3.35	2.26	2.1	3.97
CCOc1ccc2c(-c3ccnc(Nc4cccc(C(F)(F)F)c4)n3)cnn2n1	-2.29	2.41	0.44	1.94	-1	3.49	3.51	1.55	1.92	3.1	1.54	1.21	3.6	0.79	-0.24	2.73	1.86	2.43	3.98	1.6
